{"source": "PubChem BioAssay (NCATS)", "key": {"[1]": {"target": "Vitamin D3 receptor (Homo sapiens) (UniProt P11473)", "sequence (P11473 whole entry, looked up, the tested form may be a part)": "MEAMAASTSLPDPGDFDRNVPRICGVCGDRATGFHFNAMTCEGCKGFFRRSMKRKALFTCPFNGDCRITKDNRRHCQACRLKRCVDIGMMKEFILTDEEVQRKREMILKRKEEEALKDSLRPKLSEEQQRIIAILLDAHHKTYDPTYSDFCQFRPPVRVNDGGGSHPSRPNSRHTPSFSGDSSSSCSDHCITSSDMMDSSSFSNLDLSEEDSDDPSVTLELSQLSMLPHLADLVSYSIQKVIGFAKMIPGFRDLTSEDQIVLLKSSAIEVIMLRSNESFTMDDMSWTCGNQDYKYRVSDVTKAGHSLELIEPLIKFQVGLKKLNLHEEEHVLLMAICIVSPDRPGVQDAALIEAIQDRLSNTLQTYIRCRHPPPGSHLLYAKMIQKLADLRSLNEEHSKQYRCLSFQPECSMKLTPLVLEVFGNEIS", "assay": "qHTS for Inhibitors of the vitamin D receptor (VDR): Hit Validation in Primary Screen (AID 602199); further: potency means the concentration at half of the fitted maximal effect", "conditions": "VDR-coactivator inhibition assay, qHTS confirmation", "in_short": "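Fluorescence polarization assay of VDR binding to Alexa 647-labelled SRC2-3 coactivator peptide: 800nM VDR with 5uM LG19078 agonist, compounds, 2 h at room temperature, read Ex 620 nm/Em 688 nm.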"}, "[2]": {"target": "Vitamin D3 receptor (Homo sapiens) (UniProt P11473)", "assay": "qHTS for Inhibitors of the vitamin D receptor (VDR): Hit Validation using a Beta-Lactamase Assay (AID 602202)", "in_short": "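Stably transfected HEK293 cells express a VDR–GAL4 DNA-binding-domain fusion driving a UAS beta-lactamase reporter, stimulated by agonist LG190178. Compounds were added 4 h after plating and incubated 18 h. A FRET beta-lactam substrate was then added for 2 h and cleaved substrate emission read at 447 nm.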"}, "[3]": {"assay": "qHTS for Inhibitors of the vitamin D receptor (VDR): Hit Validation using a Cytotoxicity Assay (AID 602204); further: nearly all actives have a fitted effect of over 75% in size", "in_short": "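Plated cells (20,000/well) incubate 4 h, receive test compounds, and incubate 18 h more. A luminescent reagent measuring ATP from living cells is added and read after 30 min.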"}, "[4]": {"target": "Cytochrome P450 3A4 (Homo sapiens) (UniProt P08684)", "sequence (P08684 whole entry, looked up)": "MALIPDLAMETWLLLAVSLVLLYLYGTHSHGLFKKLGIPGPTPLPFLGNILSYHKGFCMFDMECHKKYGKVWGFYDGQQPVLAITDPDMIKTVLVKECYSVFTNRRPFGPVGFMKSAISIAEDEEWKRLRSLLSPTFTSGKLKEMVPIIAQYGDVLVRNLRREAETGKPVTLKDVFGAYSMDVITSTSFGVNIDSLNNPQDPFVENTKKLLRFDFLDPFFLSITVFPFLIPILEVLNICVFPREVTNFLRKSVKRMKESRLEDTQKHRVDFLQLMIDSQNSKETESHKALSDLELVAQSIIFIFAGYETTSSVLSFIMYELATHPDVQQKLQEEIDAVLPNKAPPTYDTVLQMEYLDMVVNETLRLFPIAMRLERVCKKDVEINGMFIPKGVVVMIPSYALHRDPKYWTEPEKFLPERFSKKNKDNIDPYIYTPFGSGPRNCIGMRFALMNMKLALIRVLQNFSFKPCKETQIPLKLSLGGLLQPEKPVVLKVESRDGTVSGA", "assay": "qHTS Assay for Activators of Cytochrome P450 3A4 (AID 885); further: nearly all actives have a fitted effect of over 65% in size", "in_short": "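Steps: enzyme/substrate mix dispensed; compound added, 10 min RT; NADPH regeneration solution added, 60 min RT; luciferin detection buffer stops reaction; 20 min later luminescence measured.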"}, "[5]": {"target": "Peroxisome proliferator-activated receptor delta (Homo sapiens) (UniProt Q03181)", "sequence (Q03181 whole entry, looked up)": "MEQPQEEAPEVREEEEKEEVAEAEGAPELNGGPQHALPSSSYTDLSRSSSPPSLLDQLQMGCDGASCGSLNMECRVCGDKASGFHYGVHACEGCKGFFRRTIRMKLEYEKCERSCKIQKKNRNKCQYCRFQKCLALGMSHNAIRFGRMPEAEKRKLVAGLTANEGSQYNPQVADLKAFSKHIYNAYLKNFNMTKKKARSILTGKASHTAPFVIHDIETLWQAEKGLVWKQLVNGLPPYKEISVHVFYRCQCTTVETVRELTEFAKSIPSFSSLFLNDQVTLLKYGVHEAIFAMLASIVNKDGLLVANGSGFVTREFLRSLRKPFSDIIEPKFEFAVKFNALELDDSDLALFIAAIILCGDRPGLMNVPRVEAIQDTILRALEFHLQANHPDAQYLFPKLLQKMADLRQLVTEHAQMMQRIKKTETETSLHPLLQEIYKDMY", "assay": "qHTS assay for small molecule agonists of peroxisome proliferator-activated receptor delta signaling (AID 588534; calls by dose curve)", "in_short": "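Cell-based beta-lactamase reporter assay run in agonist mode: cells seeded and incubated 5 hrs at 37 C, compounds added and incubated 18 hrs at 37 C. CCF4 dye fluorescence read after 2 hrs at RT; EC50 and efficacy from Hill fits.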"}, "[6]": {"assay": "qHTS for Inhibitors of the vitamin D receptor (VDR): Hit Validation using a Texas Red Assay (AID 602201)", "in_short": "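Fluorescence polarization (Ex 595/Em 615 nm) of Texas Red (7 nM) with 1.5 uM VDR-LBD and LG19078 (final concentrations). Compounds were incubated for 2 hours at room temperature.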"}, "[7]": {"assay": "MultiTox-Fluor Cytotoxicity Assay - LYMP1-002 - Dead Cells (AID 960); further: potency means the concentration at half of the fitted maximal effect; nearly all actives have a fitted effect of over 60% in size", "in_short": "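Human lymphoblastoid cells (LYMP1-002), 2500/well in complete medium, were exposed to compounds for 16 hr at 37 C. Dead-cell protease activity was read as bis-AAF-R110 fluorescence (Ex/Em 485/520), normalized to DMSO and 15 uM tetraoctylammonium bromide; AC50 from Hill fits.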"}, "[8]": {"target": "Peroxisome proliferator-activated receptor gamma (Homo sapiens) (UniProt P37231)", "sequence (P37231 whole entry, looked up)": "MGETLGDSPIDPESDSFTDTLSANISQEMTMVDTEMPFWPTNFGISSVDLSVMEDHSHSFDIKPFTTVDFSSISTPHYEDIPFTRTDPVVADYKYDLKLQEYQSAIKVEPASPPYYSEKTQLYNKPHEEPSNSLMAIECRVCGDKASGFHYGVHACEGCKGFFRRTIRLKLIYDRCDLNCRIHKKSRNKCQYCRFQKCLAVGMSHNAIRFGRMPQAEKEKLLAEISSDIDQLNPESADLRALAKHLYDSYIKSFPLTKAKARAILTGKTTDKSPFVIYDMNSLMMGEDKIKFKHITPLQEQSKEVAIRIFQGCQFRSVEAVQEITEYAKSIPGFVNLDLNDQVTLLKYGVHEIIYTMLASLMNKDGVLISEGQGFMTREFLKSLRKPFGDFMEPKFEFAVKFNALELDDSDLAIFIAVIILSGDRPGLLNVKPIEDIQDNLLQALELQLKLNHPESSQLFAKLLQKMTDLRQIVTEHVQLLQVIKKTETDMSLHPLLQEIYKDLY", "assay": "qHTS assay for small molecule agonists of peroxisome proliferator-activated receptor gamma signaling (AID 588536; active means well fitted curve in the direction sought with a large enough effect in the signal ratio, with a control signal flat, not every such curve was filed as active; the % refers to the signal ratio)", "in_short": "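Test agents, titrated, stimulated HEK293 UAS-bla cells overnight (16 h, 37 C). Substrate CCF4 was then added for two hours at room temperature before fluorescence reading.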"}, "[9]": {"target": "Peroxisome proliferator-activated receptor gamma (Homo sapiens) (UniProt P37231)", "assay": "qHTS assay for small molecule antagonists of peroxisome proliferator-activated receptor gamma signaling (AID 588537; active means well fitted inhibition curve with a large enough effect in the signal ratio, with a control signal flat, not every such curve was filed as active; the % refers to the signal ratio; further: potency means the concentration at half of the fitted maximal effect)", "in_short": "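PPAR-gamma-UAS-bla HEK293 cells (3000/well, 1% charcoal/dextran-stripped FBS) were preincubated 6-6.5 h at 37 C, given titrated compounds, then stimulated with 50 nM rosiglitazone for 16 h. Beta-lactamase activity was read with CCF4 dye; IC50 came from Hill fits.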"}, "[10]": {"assay": "qHTS assay for small molecule agonists of retinoid X receptor alpha signaling (AID 588544; calls by dose curve)", "conditions": "HEK293T RXRa-UAS-bla, beta-lactamase reporter, 18 h; 530 nm emission"}, "[11]": {"target": "Retinoic acid receptor RXR-alpha (Homo sapiens) (UniProt P19793)", "sequence (P19793 whole entry, looked up)": "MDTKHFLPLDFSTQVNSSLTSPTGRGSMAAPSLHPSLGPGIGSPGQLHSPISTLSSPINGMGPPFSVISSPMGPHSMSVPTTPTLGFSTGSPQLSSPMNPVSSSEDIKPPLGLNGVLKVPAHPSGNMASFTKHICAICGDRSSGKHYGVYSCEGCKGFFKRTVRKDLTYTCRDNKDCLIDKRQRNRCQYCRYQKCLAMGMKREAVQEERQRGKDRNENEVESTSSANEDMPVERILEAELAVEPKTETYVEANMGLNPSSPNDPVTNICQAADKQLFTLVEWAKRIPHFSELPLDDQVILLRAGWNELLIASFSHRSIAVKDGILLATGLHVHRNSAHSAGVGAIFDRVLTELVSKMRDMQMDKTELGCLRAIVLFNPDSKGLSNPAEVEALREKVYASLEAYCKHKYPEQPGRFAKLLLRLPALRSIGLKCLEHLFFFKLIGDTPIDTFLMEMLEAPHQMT", "assay": "qHTS assay for small molecule agonists of retinoid X receptor alpha signaling (AID 588544)"}, "[12]": {"target": "Thyroid hormone receptor beta (Homo sapiens) (UniProt P10828)", "sequence (P10828 whole entry, looked up)": "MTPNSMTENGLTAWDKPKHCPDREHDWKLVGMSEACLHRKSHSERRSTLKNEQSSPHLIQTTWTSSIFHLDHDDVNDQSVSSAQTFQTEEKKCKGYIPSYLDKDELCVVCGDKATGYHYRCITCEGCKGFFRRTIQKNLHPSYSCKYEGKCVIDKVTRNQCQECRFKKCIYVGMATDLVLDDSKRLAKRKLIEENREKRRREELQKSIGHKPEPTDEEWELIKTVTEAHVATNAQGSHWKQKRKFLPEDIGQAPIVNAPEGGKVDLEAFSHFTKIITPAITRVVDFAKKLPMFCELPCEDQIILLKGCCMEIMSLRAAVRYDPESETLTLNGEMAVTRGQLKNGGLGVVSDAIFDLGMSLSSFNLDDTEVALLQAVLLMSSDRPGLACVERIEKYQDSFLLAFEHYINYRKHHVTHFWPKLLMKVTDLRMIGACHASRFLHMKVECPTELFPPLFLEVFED", "assay": "qHTS assay for small molecule agonists of thyroid hormone receptor beta signaling (AID 588545; calls by dose curve)", "in_short": "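Compounds were tested as agonists in TR-UAS-bla-GripTite HEK 293 cells. After 18 hrs at 37 C, CCF4 substrate was added and fluorescence read after 2 hrs at room temperature.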"}, "[13]": {"assay": "qHTS assay for small molecule antagonists of retinoid X receptor alpha signaling (AID 588546; active means well fitted inhibition curve with a large enough effect in the signal ratio, with a control signal flat, not every such curve was filed as active; the % refers to the signal ratio)", "conditions": "HEK293T RXRa-UAS-bla, beta-lactamase ratio, antagonist mode; measured here: W530 green channel, cytotoxicity proxy", "in_short": "(§1)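 Beta-lactamase reporter inhibition, read as CCF4 fluorescence ratio (ex 405, em 460/530 nm) after 2 h at RT. HEK293T UAS-bla cells, 2500/well, were stimulated with 9-cis-RA at 500 or 100 nM final alongside test compound for 18 h at 37 C.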"}, "[14]": {"target": "Retinoic acid receptor RXR-alpha (Homo sapiens) (UniProt P19793)", "assay": "qHTS assay for small molecule antagonists of retinoid X receptor alpha signaling (AID 588546)", "conditions": "HEK293T RXRa-UAS-bla, beta-lactamase ratio, antagonist mode", "in_short": "as §1"}, "[15]": {"target": "Thyroid hormone receptor beta (Homo sapiens) (UniProt P10828)", "assay": "qHTS assay for small molecule antagonists of thyroid hormone receptor beta signaling (AID 588547; active means well fitted inhibition curve with a large enough effect in the signal ratio, with a control signal flat, not every such curve was filed as active; the % refers to the signal ratio)", "conditions": "TR-UAS-bla HEK293, beta-lactamase ratio, antagonist mode, 18 h", "in_short": "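TR-UAS-bla GripTite HEK293 cells in 2% charcoal/dextran FBS medium were preincubated 4 h at 37 C, given compound (0.59 nM to 92 uM) plus 0.4 nM T3 (final) for 18 h, then CCF4 for 2 h at RT; Hill fit gave IC50.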"}, "[16]": {"assay": "qHTS assay for small molecule activators of the p53 signaling pathway (AID 651743; active means well fitted activation curve with a large enough effect in the signal ratio, not every such curve was filed as active; the % refers to the signal ratio)", "conditions": "HCT-116 p53RE-bla, beta-lactamase FRET ratio, 16 h; activation: stronger effect = higher value", "in_short": "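p53RE-bla HCT-116 cells with a stably integrated beta-lactamase reporter under p53 response elements were plated, rested 5 hours at 37 C/5% CO2, then exposed to compounds in DMSO for 16 hours at 37 C. LiveBLAzer B/G FRET substrate was read after 2 hours at room temperature.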"}, "[17]": {"assay": "qHTS assay for small molecule activators of the nuclear factor-kappa B (NF-kB) signaling pathway (AID 651749; active means well fitted activation curve with a large enough effect in the signal ratio; the % refers to the signal ratio)", "conditions": "NF-kB-bla ME-180 cells, beta-lactamase FRET ratio, 16 h; activation: stronger effect = higher value", "in_short": "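ME-180 cells stably carrying a beta-lactamase reporter under an NF-kB response element were exposed to compound or DMSO vehicle for 16 hr at 37C, 5% CO2. Pathway activation was read by FRET, since reporter expression disrupts FRET.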"}, "[18]": {"assay": "qHTS assay for environmental chemicals that activate the Aryl hydrocarbon Receptor (AhR) signaling pathway (AID 651777)", "conditions": "1A2-DRE human hepatoma cells, luciferase, 24 h; activation: stronger effect = higher value", "in_short": "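Induction of CYP1A2 transcription through AhR is detected by luciferase in 1A2-DRE hepatoma cells. Compounds or DMSO act for 24 hr at 37 C before a 30 min One-Glo step at room temperature.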"}, "[19]": {"target": "Peroxisome proliferator-activated receptor alpha (Homo sapiens) (UniProt Q07869)", "sequence (Q07869 whole entry, looked up)": "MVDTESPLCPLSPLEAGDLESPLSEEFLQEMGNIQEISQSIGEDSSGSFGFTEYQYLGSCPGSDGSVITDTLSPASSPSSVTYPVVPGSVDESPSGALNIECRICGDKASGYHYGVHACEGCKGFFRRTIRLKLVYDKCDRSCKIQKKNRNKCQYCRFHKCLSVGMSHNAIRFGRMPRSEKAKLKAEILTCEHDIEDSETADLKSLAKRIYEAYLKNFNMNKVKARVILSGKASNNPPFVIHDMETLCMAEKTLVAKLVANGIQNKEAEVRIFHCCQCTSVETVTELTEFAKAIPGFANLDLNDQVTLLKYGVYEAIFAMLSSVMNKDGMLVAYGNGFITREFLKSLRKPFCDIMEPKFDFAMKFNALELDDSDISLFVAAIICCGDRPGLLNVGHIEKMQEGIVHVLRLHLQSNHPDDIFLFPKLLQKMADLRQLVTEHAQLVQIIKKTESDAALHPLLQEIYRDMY", "assay": "qHTS assay for small molecule agonists of the peroxisome proliferator-activated receptor alpha (PPARalpha) signaling pathway (AID 651778)", "conditions": "PathHunter PPARalpha complementation, chemiluminescence, 6 h; max response: stronger effect = higher value", "in_short": "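Cells plated at 2,000/well and held overnight at 37 C, 5% CO2, then compound added by pin tool for 6 hr; after PathHunter detection reagent and 60 min at room temperature, chemiluminescence from enzyme complementation was read.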"}, "[20]": {"assay": "qHTS assay for small molecule agonists of the antioxidant response element (ARE) signaling pathway measured by Nrf2-dependant transcriptional activity - cell viability counter screen (AID 720653; active means well fitted curve in the direction sought with a large enough effect in the repeat runs; an effect the other way counts as inactive or inconclusive)", "conditions": "ARE-bla HepG2 viability, CellTiter-Glo ATP luminescence, 16 h; max response: stronger effect = lower value", "in_short": "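ARE-bla HepG2 cells (2,000/well) rested 5 hrs at 37C/5% CO2, then exposed to compounds in DMSO for 16 hrs. Viability was read in the same wells as intracellular ATP by luminescence, 30 min at room temperature after reagent addition.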"}, "[21]": {"assay": "qHTS assay for cell viability of HEK293 cells (AID 743288)", "conditions": "ATP luminescence (CellTiter-Glo), 18 h; max response: stronger effect = lower value", "in_short": "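Parental HEK293 cells, 2,000 per well, preincubated at least 5 h at 37 C, then exposed to compounds in DMSO for 18 h at 37 C. Viability by CellTiter-Glo ATP luminescence after 30 min at room temperature.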"}, "[22]": {"assay": "qHTS assay for cell viability of the p53RE-bla HCT-116 cell line (AID 743292)", "in_short": "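In this qHTS counter-screen, metabolically competent p53RE-bla HCT-116 cells were counted via their ATP content. Compounds were applied for 16 h at 37 C and luciferase-coupled luminescence was measured.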"}}, "note": "Inconclusive results are not listed. This is one part of the list. A call without a number means that no potency is given here. Calls of active or inactive are those of the source. Unless noted, the call rests on the fitted dose curve; in most records, active means well fitted curve in the direction sought with a large enough effect; inconclusive means small, poorly fitted or top-dose-only effect, or another doubt; inactive means no such curve, though single readings can be large; an effect the other way counts as inactive or inconclusive. Wherever activity change % (negative = inhibition) is given: series mostly up to about 77 µM."}
{"smiles": "Cc1ccnc(-n2c(C)cc(/C=C3\\C(=O)NC(=S)N(C)C3=O)c2C)c1", "values": [{"measurement": "Potency", "setting": "[1]", "result": "29.9 µM (active)"}, {"measurement": "outcome", "setting": "[2]", "result": "inactive"}, {"measurement": "outcome", "setting": "[3]", "result": "inactive"}]}
{"smiles": "COc1ccc(C)cc1N", "values": [{"measurement": "Potency", "setting": "[4]", "result": "inactive"}, {"measurement": "outcome", "setting": "[5]", "result": "inactive"}]}
{"smiles": "O=C(O)CCC(=O)NCCC1=c2ccccc2=N/C1=C\\c1c(O)n(Cc2ccc(F)cc2)c(=S)[nH]c1=O", "values": [{"measurement": "Potency", "setting": "[6]", "result": "inactive"}]}
{"smiles": "O=C1NC(=O)C(=Cc2ccc(-c3cc(Cl)ccc3[N+](=O)[O-])o2)C(=O)N1", "values": [{"measurement": "Potency", "setting": "[6]", "result": "inactive"}]}
{"smiles": "COc1ccc(N=[N+]([O-])c2ccc(OC)cc2)cc1", "values": [{"measurement": "Potency", "setting": "[7]", "result": "25.1 µM (active)"}, {"measurement": "outcome", "setting": "[5]", "result": "inactive"}]}
{"smiles": "COc1cc(/C=C/[N+](=O)[O-])ccc1O", "values": [{"measurement": "Potency", "setting": "[6]", "result": "inactive"}]}
{"smiles": "O=C(O)CCn1cc(C=C2C(=O)NC(=S)NC2=O)c(-c2cccc(Cl)c2)n1", "values": [{"measurement": "Potency", "setting": "[6]", "result": "inactive"}]}
{"smiles": "CC(C)NC(=O)N1CC(=O)N(c2cc(Cl)cc(Cl)c2)C1=O", "values": [{"measurement": "Potency", "setting": "[8]", "result": "inactive"}, {"measurement": "Potency", "setting": "[9]", "result": "44.7 µM (active)"}, {"measurement": "max response", "setting": "[10]", "result": 21.2, "unit": "%"}, {"measurement": "Potency", "setting": "[11]", "result": "inactive"}, {"measurement": "Potency", "setting": "[12]", "result": "inactive"}, {"measurement": "max response", "setting": "[13]", "result": 11.6, "unit": "%"}, {"measurement": "max response", "setting": "[14]", "result": "-6.64% (inactive)"}, {"measurement": "activity change % (negative = inhibition)", "setting": "[15]", "result": "4.77% (inactive)"}, {"measurement": "activation", "setting": "[16]", "result": "-1.23% (inactive)"}, {"measurement": "activation", "setting": "[17]", "result": "-3.11% (inactive)"}, {"measurement": "activation", "setting": "[18]", "result": "14.5% (inactive)"}, {"measurement": "max response", "setting": "[19]", "result": "0.394% (inactive)"}, {"measurement": "max response", "setting": "[20]", "result": "1.07% (inactive)"}, {"measurement": "max response", "setting": "[21]", "result": "-6.95% (inactive)"}, {"measurement": "Potency", "setting": "[22]", "result": "inactive"}]}
